Compound activity from PubChem BioAssay.
Menin-MLL TR inh: qHTS Assay for Inhibitors Targeting the Menin-MLL Interaction in MLL Related Leukemias: Competition With Texas Red Labeled MLL-derived Mutant Peptide; 270,000 compounds, 0.23% hits; O00255; Menin + Texas Red MLL mutant peptide, fluorescence polarization; Potency, µM (highest dose often 61.6 µM), usual class: inhibitors; active means well fitted inhibition curve with a large enough effect in the polarisation, with a control signal flat, not every such curve was filed as active; inconclusive means small, poorly fitted or top-dose-only effect, or effect the other way, or a change in a side signal; inactive means no such curve, though single readings can be large or run the other way; the % refers to the polarisation
CXXC DNA block: qHTS Fluorescence Polarization Assay for Inhibitors of MLL CXXC domain - DNA interaction; Histone-lysine N-methyltransferase 2A (Homo sapiens), Q03164; MLL-CXXC / FITC-HOXA9 DNA fluorescence polarization; Potency, µM (titrated, usually from 115 µM), actives largely listed as inhibitors; 290,000 compounds, 0.037% hits; AID 2662, 2010; active means well fitted inhibition curve with a large enough effect in the polarisation, with a control signal flat, not every such curve was filed as active; inconclusive means small, poorly fitted or top-dose-only effect, or effect the other way, or a change in a side signal; inactive means no such curve, though single readings can be large or run the other way; the % refers to the polarisation
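Fluorescence polarization: 7 uM MLL-CXXC (stock) preincubated 5 min with compounds, then 50 nM fluorescein-HOX-A9 DNA (stock) added; 30 min ambient. Buffer 50 mM Tris-HCl pH 7.5, 50 mM NaCl, 1 mM DTT, 0.05% BSA.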
p53 reactivator: qHTS assay for re-activators of p53 using a Luc reporter | H1299 p53-A138V BP100-luciferase reporter, luminescence, 24 h | Potency, µM (doses to about 92.2 µM), usual class: activators | 320,000 compounds, 0.063% hits | AID 504706, 2011; active means well fitted activation curve with a large enough effect; inconclusive means small, poorly fitted or top-dose-only effect; inactive means no such curve, though single readings can be large or run the other way; further: nearly all actives have a fitted effect of over 45% in size
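p53-null H1299 cells stably carrying temperature-sensitive p53-A138V and a BP100-luciferase reporter were pinned with compounds (4-point, 1:5 series) and held 24 hrs at 37 deg C. Luminescence was read 10 min after detection reagent.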
Menin-MLL FL inh: qHTS Assay for Inhibitors Targeting the Menin-MLL Interaction in MLL Related Leukemias: Competition With Fluorescein Labeled MLL-derived Peptide; Fluorescence polarization, fluorescein-MLL peptide displacement from menin; FP activity change, % at 61.4 µM; 290,000 tested, under 10 active; AID 1766, 2009; active means well fitted curve in the direction sought with a large enough effect in the polarisation, not every such curve was filed as active; inconclusive means small, poorly fitted or top-dose-only effect, or effect the other way, or a change in a side signal; inactive means no such curve, though single readings can be large or run the other way; the % refers to the polarisation
ClpP mod: qHTS Assay for Activators of ClpP; purified B. subtilis ClpP, FRET peptide cleavage, 20 min; Potency, µM (doses to about 57.5 µM); 340,000 compounds, 1.9% hits; ATP-dependent Clp protease proteolytic subunit (Bacillus subtilis (strain 168)), P80244; AID 651965, 2013; active means well fitted falling curve with a large enough effect; inconclusive means small, poorly fitted or top-dose-only effect; inactive means no such curve, though single readings can be large or run the other way; further: the source files actives as falling curves though it sought activators and does not explain the sign; nearly all actives have a fitted effect of over 65% in size
Target sequence (P80244 whole entry, looked up): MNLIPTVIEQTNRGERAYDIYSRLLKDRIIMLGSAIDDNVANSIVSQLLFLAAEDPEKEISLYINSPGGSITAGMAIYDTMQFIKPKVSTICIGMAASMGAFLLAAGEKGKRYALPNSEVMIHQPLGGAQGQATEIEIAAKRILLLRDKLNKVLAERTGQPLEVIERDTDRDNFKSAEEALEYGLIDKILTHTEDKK
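Buffer: 100 mM Tris/HCl pH8, 100 mM KCl, 0.05% low protease BSA, 2.5% glycerol, 0.01% Tween-20. ClpP 10 microg/mL final; 20 min RT; delta FRET normalized to ADEP and DMSO controls.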
Hits are given with their value. Shown is part of a subset that was picked to be rich in hits.

How did O=Cc1ccc(N2CCOCC2)cc1 do in these assays?
ClpP mod: inactive

Results for C=CCN1CC[C@@H](O)C(=C)S1(=O)=O ?
ClpP mod: inactive

How did CC(C)Cn1cc(C(=O)N2CCOCC2)c2c3ccccc3n(C)c2c1=O do in these assays?
Menin-MLL TR inh: inactive; CXXC DNA block: inactive; p53 reactivator: inactive; Menin-MLL FL inh: inactive; ClpP mod: 16µM

What do the screens show for `O=C(O)/C=C/C(=O)Nc1ccccc1-c1ccccc1`?
Menin-MLL TR inh: inconclusive; CXXC DNA block: inactive; p53 reactivator: inactive; Menin-MLL FL inh: inactive; ClpP mod: 25.1µM

How did Nc1c(C(O)(C(F)(F)F)C(F)(F)F)ccc2ccccc12 do in these assays?
Menin-MLL TR inh: inconclusive; CXXC DNA block: inactive; p53 reactivator: inactive; Menin-MLL FL inh: inconclusive; ClpP mod: 28µM

Results for COc1cccc(O)c1O ?
Menin-MLL TR inh: inactive; Menin-MLL FL inh: inactive

What do the screens show for `CC(Oc1ccccc1)C(=O)N1CCC2(CC1)CC(=O)c1ccccc1O2` (stereo not given)?
p53 reactivator: inactive; ClpP mod: 25.1µM

How did O=C(N1CCN(Cc2ccccc2)CC1)C(Cl)(Cl)Cl do in these assays?
Menin-MLL TR inh: inactive; CXXC DNA block: inconclusive; p53 reactivator: inactive; Menin-MLL FL inh: inactive; ClpP mod: 13µM

Results for O=C(O)c1ccc(S(=O)(=O)N2CCC3(CC2)CC(=O)c2ccccc2O3)cc1 ?
p53 reactivator: inactive; ClpP mod: 31.6µM

Results for Cc1cc(=O)n2[nH]c(C)c(-c3ccc(Cl)cc3)c2n1 ?
Menin-MLL TR inh: inactive; CXXC DNA block: inactive; p53 reactivator: inactive; Menin-MLL FL inh: inactive; ClpP mod: inconclusive

Results for N#Cc1c2c(c(NCc3cccnc3)n3c1nc1ccccc13)CCC2 ?
CXXC DNA block: inactive; p53 reactivator: inactive; Menin-MLL FL inh: inactive; ClpP mod: 31.6µM

What do the screens show for `N#Cc1cccc(S(=O)(=O)N2CCN(c3nc(-c4cccs4)nc4ccccc34)CC2)c1`?
ClpP mod: inactive

How did CC1CN(C(=O)c2cc3c(=O)n4ccccc4nc3s2)CC(C)O1 (stereo not given) do in these assays?
Menin-MLL TR inh: inactive; CXXC DNA block: inactive; p53 reactivator: inactive; Menin-MLL FL inh: inactive; ClpP mod: 18µM

Results for CC(OC(=O)c1ccccc1NCCO)C(=O)NCC(=O)Nc1ccc(F)c(F)c1F (stereo not given) ?
Menin-MLL TR inh: inactive; CXXC DNA block: inactive; p53 reactivator: inactive; Menin-MLL FL inh: inactive; ClpP mod: 15.8µM

How did CCCn1c(=O)c(C(=O)NCc2ccccc2)c(O)c2ccccc21 do in these assays?
Menin-MLL TR inh: inactive; CXXC DNA block: inactive; Menin-MLL FL inh: inactive

Results for COc1cc(Nc2nc(SCC(=O)c3ccc(Cl)c(Cl)c3)nc3ccccc23)cc(OC)c1 ?
ClpP mod: inactive

How did O=C(Nc1ncc(Cc2ccccc2Cl)s1)C1CCCO1 (stereo not given) do in these assays?
Menin-MLL TR inh: inactive; CXXC DNA block: inactive; p53 reactivator: 14µM; Menin-MLL FL inh: inactive; ClpP mod: inactive

How did COc1ccccc1NS(=O)(=O)c1ccc2nc(CCl)[nH]c2c1 do in these assays?
Menin-MLL TR inh: inactive; CXXC DNA block: inactive; p53 reactivator: inactive; Menin-MLL FL inh: inactive

Results for O=c1c2ccccc2cnn1Cc1nnc(-c2cccs2)o1 ?
Menin-MLL TR inh: inactive; CXXC DNA block: inactive; p53 reactivator: inactive; Menin-MLL FL inh: inactive

Results for Cc1ccc(NC(=O)CSc2nccn2-c2ccccc2)cc1 ?
ClpP mod: inactive

How did Cc1[nH]nc2c1C(c1cccc(O)c1)C1=C(CC(C)(C)CC1=O)N2 (stereo not given) do in these assays?
Menin-MLL TR inh: inactive; CXXC DNA block: inactive; p53 reactivator: inactive; Menin-MLL FL inh: inactive; ClpP mod: 28µM

What do the screens show for `CN(C)c1ccc(/C=C2/CCCc3c2nc2ccccc2c3C(=O)O)cc1`?
ClpP mod: inactive

What do the screens show for `C/C(=N\NC(=O)c1ccc(CSc2cccc3cccnc23)cc1)C1CCCCC1`?
Menin-MLL TR inh: inactive; CXXC DNA block: inactive; p53 reactivator: inactive; Menin-MLL FL inh: inactive; ClpP mod: 28µM

What do the screens show for `CCOC(=O)N1CCc2cc(OC)c(OC)c3c2c1cc1cc(OC)c(OC)cc13`?
ClpP mod: 28.2µM

How did O=C(Nc1ccc(O)c(-c2nc3ccccc3s2)c1)c1cc(=O)c2ccccc2o1 do in these assays?
Menin-MLL TR inh: inactive; CXXC DNA block: inactive; p53 reactivator: inactive; Menin-MLL FL inh: inactive; ClpP mod: inactive

Results for CC(C)Cn1cc(C(=O)N2CCC(C)CC2)c2c3ccccc3n(C)c2c1=O ?
Menin-MLL TR inh: inconclusive; CXXC DNA block: inactive; p53 reactivator: inactive; Menin-MLL FL inh: inactive

Results for Cc1cc(C)c(NC(=O)C2CCN(C(=O)N3CCOc4ccccc43)CC2)c(C)c1 ?
ClpP mod: inactive

How did COc1ccc(CNCc2ccccc2)cc1COc1ccc(NC(C)=O)cc1 do in these assays?
ClpP mod: inactive

How did CCOc1cc(S(=O)(=O)N(Cc2ccccc2)Cc2ccccc2)c(OCC)cc1-n1cnnn1 do in these assays?
Menin-MLL TR inh: inactive; CXXC DNA block: inactive; p53 reactivator: inactive; Menin-MLL FL inh: inactive; ClpP mod: 28.2µM

How did C=CCNc1ncnc2c1[nH]c1ccccc12 do in these assays?
Menin-MLL TR inh: inactive; CXXC DNA block: inactive; p53 reactivator: inactive; Menin-MLL FL inh: inactive; ClpP mod: 28µM

How did c1ccc2c(c1)[nH]c1c(NCC3CCCO3)ncnc12 (stereo not given) do in these assays?
Menin-MLL TR inh: inactive; CXXC DNA block: inactive; p53 reactivator: inactive; Menin-MLL FL inh: inactive; ClpP mod: 28µM

How did Nc1cccc2cccnc12 do in these assays?
ClpP mod: inactive

How did Cc1ccc(S(=O)(=O)N2CCN(c3nc(-c4ccc(CN5CCNCC5)s4)nc4ccccc34)CC2)cc1 do in these assays?
ClpP mod: inactive

Results for CCOc1ccc2oc(C(=O)OCC(=O)NC3CCCC3)c(C)c2c1 ?
p53 reactivator: inactive; ClpP mod: inactive

What do the screens show for `c1ccc(-c2cc3nc(NCC4CC4)nc(NCC4CCCCC4)c3s2)cc1`?
ClpP mod: 20µM
